# Test results reported in the supplement of paper PMC6555819.
# What was measured:
# Assay in all cases: PBM binding z-score (relative to random genomic background probes); higher = stronger binding; sequences stand for … in GC…GCGATTGACAGCGTAGAATGAAGG
# [1] = test system: PPARg:RXRa DBDmut IVT, anti-RXR (DBD mutation: RXRa K156A/R161A, NR concentration 270 nM, RXRa partner concentration 90 nM)
# Outline: (§1)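 Custom Agilent 4×180K protein-binding microarrays carried double-stranded probes. Their 34-nt variable regions held direct-repeat seeds, single-nucleotide variants, half-site ablations and random human genomic background sequences. Arrays were incubated 1 h with ligand-free nuclear receptor dimers in PBS pH 7.4, 2% milk, 0.02% Triton X-100, 1 mM DTT, 0.2 mg/mL BSA and 0.4 mg/ml salmon testes DNA. Antibodies against each partner (one per run) detected binding, and scanned fluorescence was regression-normalized. Binding z-scores use random background probes as reference.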
# [2] = test system: PPARg:RXRa IVT, anti-PPARg (NR concentration 270 nM, RXRa partner concentration 90 nM)
# Outline: as §1
# [3] = test system: PPARg DBDmut:RXRa IVT, anti-PPARg (DBD mutation: PPARg1 K132A/R137A, NR concentration 270 nM, RXRa partner concentration 90 nM)
# Outline: as §1
# [4] = test system: PPARg DBDmut IVT, anti-PPARg (DBD mutation: PPARg1 K132A/R137A, NR concentration 270 nM)
# Outline: as §1
# [5] = test system: PPARg homodimer (NR concentration 180 nM)
# Outline: as §1
# [6] = test system: PXR:RXRa (NR concentration 270 nM, RXRa partner concentration 90 nM)
# Outline: as §1
# [7] = test system: PXR homodimer (NR concentration 270 nM)
# Outline: as §1
# [8] = test system: RARa:RXR (NR concentration 270 nM, RXRa partner concentration 90 nM)
# Outline: as §1
# [9] = test system: RARa homodimer (NR concentration 270 nM)
# Outline: as §1
# [10] = test system: RARb:RXRa (NR concentration 270 nM, RXRa partner concentration 90 nM)
# Outline: as §1
# [11] = test system: RARb homodimer (NR concentration 270 nM)
# Outline: as §1
# [12] = test system: RARg:RXRa (NR concentration 270 nM, RXRa partner concentration 90 nM)
# Outline: as §1
# [13] = test system: RARg homodimer (NR concentration 270 nM)
# Outline: as §1
# [14] = test system: RXRa DBDmut IVT, anti-RXR (DBD mutation: RXRa K156A/R161A, NR concentration 90 nM)
# Outline: as §1
# [15] = test system: RXRa homodimer (NR concentration 180 nM)
# Outline: as §1
# [16] = test system: THRa:RXRa (NR concentration 90 nM, RXRa partner concentration 90 nM)
# Outline: as §1
# [17] = test system: THRa homodimer (NR concentration 90 nM)
# Outline: as §1
# [18] = test system: VDR homodimer (NR concentration 270 nM)
# Outline: as §1
Sequence,PBM binding z-score [1],PBM binding z-score [2],PBM binding z-score [3],PBM binding z-score [4],PBM binding z-score [5],PBM binding z-score [6],PBM binding z-score [7],PBM binding z-score [8],PBM binding z-score [9],PBM binding z-score [10],PBM binding z-score [11],PBM binding z-score [12],PBM binding z-score [13],PBM binding z-score [14],PBM binding z-score [15],PBM binding z-score [16],PBM binding z-score [17],PBM binding z-score [18]
CCTAGCAGGCCAGGGTCACACAAGCATTTCGCTT,0.592,1.47,-0.955,-1.08,1.19,3.43,-0.631,4.06,0.145,2.9,2.98,3.72,2.62,0.238,4.27,3.45,1.54,1.18
AGTCAAAGTTCACTAGGTAACGCAAGATTCAGCT,3.01,4.84,0.915,1.01,2.5,3.77,2.6,3.32,1.39,4.93,3.66,5.13,6.21,4.25,4.24,2.08,0.154,3.32
CGAACTAGGTAAGAACAGGACAGTGAAGGATGAT,3.73,2.52,0.465,0.0684,0.00147,-0.257,-0.137,-0.362,-0.184,-0.143,-0.183,0.0419,0.345,-0.391,-0.0524,0.664,-0.177,-0.504
GCAGACAGGTGAAAAGCAGGTAACTCAGGGTGGC,0.172,0.778,-0.581,-1.28,-0.799,-0.441,-0.329,0.143,-0.401,0.42,0.095,0.178,-0.088,-0.616,0.348,1.28,-0.428,-0.329
CGTCCAAGGACAGAGAGGTCAGTGAATGCCGAGT,0.0804,0.561,-0.629,-1.01,1.79,3.01,3.16,2.48,0.679,3.33,4,3.21,3.98,1.29,2.11,3.27,1.69,2.7
CCTCGGAGAACAACAGGAGGTCAGAGCTGCCAGA,-0.197,-0.0712,-1.48,-1.85,1.77,1.71,0.361,2.04,0.98,2.01,2.85,1.99,1.83,0.121,1.86,2.02,0.641,0.996
CAAACTAGGTCAATGGTCAAAGTCGAGCCAACCA,8.19,8.52,2.18,0.945,1.27,1.38,0.195,2.25,0.441,3.9,3.34,3.81,4.56,1.51,2.95,2.56,0.976,0.812
CCTACTAGGCCAAAAAGGTCATTGATGCCGATAA,5.03,4.58,-0.262,-0.187,2.71,4.88,5.01,5,1.4,4.09,4.74,4.81,4.61,1.38,4.95,3.35,0.809,2.99
TCTGCTAGGTCAGTGGGTCAGCTAACGAGCTGCC,4.42,5.76,0.364,-0.282,1.24,0.857,-0.958,2.11,-0.00938,3.77,3.84,3.92,4.5,0.404,2.23,1.94,0.337,-0.31
CCTGCTTGGTCATGGTCAGCTAATCTACAGTATG,0.417,0.0763,-1.17,-0.614,0.0024,-0.154,-0.228,-0.106,-0.318,1.24,0.424,0.464,0.774,0.252,0.162,-0.0915,-0.506,-0.205
CCTATTAGTTGACTATAAGGGCAACCGAAGCTCG,0.032,0.399,0.358,0.398,0.891,0.229,0.676,0.501,1.22,1.25,1.42,1.15,0.934,0.543,0.351,1.79,0.969,0.425
CCCAGTAGGTTATGGGGCATTCAGGCAACGGTGA,3.64,4.66,-0.461,-0.268,0.645,-0.0768,-0.414,0.112,-0.0462,0.967,0.987,0.653,0.48,-1.2,0.869,0.512,-0.000965,0.0729
ATCTCTAGGTAAATTTCAGTGAAAGATCGATAGA,1.2,1.5,1.22,1.58,0.671,0.0865,0.265,0.745,1.29,-0.125,-0.353,0.0563,0.241,0.179,0.137,0.356,-0.0111,0.034
AGAATAAGGTTATACGTAGATCAGGGAAGAAAGT,2.81,1.19,1.32,1.1,0.729,1.03,0.578,1.66,0.976,1.64,0.925,1.78,1.25,1.2,1.89,2.41,0.789,0.657
CTCGAAAGGTCGTGCTCAGGTGCGTATACCAAAC,0.285,1.52,0.6,0.566,0.856,3.09,0.43,3.46,-0.163,3.75,2.4,4.1,3.38,2.27,4.39,2.69,0.271,1.45
GCTAGTTGGTCAGTAAACGGTCACACACCGGTCG,0.107,0.661,0.0589,-0.0564,0.967,0.0338,0.06,0.591,0.301,1.76,2.63,1.5,1.33,-0.0327,0.347,0.155,-0.176,-0.361
